Source: PubChem BioAssay (EPA / NIEHS)
Activity calls are given as the source filed them. How the source made its calls: active means hit-call score of the fitted dose curve at least 0.9, where 1 is the maximum; inactive means score below 0.9.

read-out: solute carrier (SLC22A6), SLC22A6 (gene 9356); experiment: LTEA_HepaRG_SLC22A6: Life Technologies and Expression Analysis (LTEA) Assay for solute carrier (SLC22A6) using HepaRG (AID 2283653); details: mRNA level, 48 h; actives raise or lower the signal
Experimental: LTEA_HepaRG is a cell based, multiplexed-readout assay that uses HepaRG, a human liver cell line, with measurements taken at 48 hours after chemical dosing on a 96-well plate.LTEA_HepaRG_SLC22A6 is one of 102 assay component(s) measured in the LTEA HepaRG cell culture assay. It is a marker of NR mediated transport.Data from the assay component LTEA_HepaRG_SLC22A6 was analyzed into 1 endpoint. This assay endpoint, LTEA_HepaRG_SLC22A6, was analyzed with bidirectional fitting relative to DMSO as the negative control and baseline of activity. Using a type of inducible reporter, measures of mRNA induction for gain or loss-of-signal activity can be used to understand regulation of transcription factor activity. To generalize the intended target to other relatable targets, this assay endpoint is annotated to the transporter intended target family, where the subfamily is organic anion transporter.
A total of 1060 chemcials from the ToxCast library were tested in eight-point concentration-response experiments. Cell culture and cytotoxicity assays were conducted at Thermo Fisher Scientific's Custom Services facility (Madison, WI). A single lot of human HepaRG cells (Thermo Fisher Scientific, Frederick, MD) was used for the cell culture experiments. 96-well format collagen type I coated plates of human HepaRG cells were prepared using established methods. Briefly, cryopreserved HepaRG cells were thawed, plated at a density of approximately 100,000 cells/well in HepaRG Thaw, Plate, and General Purpose media (HPRG770, Thermo Fisher Scientific), and incubated for 48 hours. 0.5% DMSO was selected as vehicle control to balance the requisite need of DMSO in HepaRG cultures to maintain differentiation (for example, baseline metabolism, proportions of hepatocytes vs. cholangiocytes), while enabling further hepatic receptor pathway activation (for example, PXR and CAR) in response to chemical exposure. 48 hours after plating, the culture medium was replaced with HepaRG Serum-Free Incudtion Media. Cells were exposed to each test chemical in duplicate and maintained in CO2 incubators for another 48 hours. Chemical plates were thawed to room temperature and 200x concentrations of treatment groups were prepared. 8-point conentration-reponse curves were made with the highest exposure at 100 uM, followed by half-log dilutions, all in 0.5% DMSO. Each test plate contained variouse controls, induction positive controls (1mM phenobarbital), cytotoxicity positive controls ([…] aflatoxin B1), vehicle controls (0.5% DMSO), and total lysis controls (0.5% DMSO). Cell morphology images were taken using an Essen IncuCyte FLR automated microscope, with six 96-well plates imaged in about 24 minutes. Images were captured and exported and JPEG files. Spent culture media was transfered to black-well plates for the LDH assay, and remaining media was sorted at -80 C for later use. Cells were treated with RLT buffer and frozen until shipped for gene expression analysis. Total RNA was isolated from the cell suspension in 75 uL of Buffer RLT (Qiagen, Germantown, MD 20874) by Quintiles/Expression Analysis (Durham, NC) using a custom isolation procedure. Total RNA from each plate well was transferred to a preamplification plate. Fluidigm's 96.96 Dynamic ArrayTM (Fluidigm, Amsterdam, the Netherlands) technology was used for gene expression analyses by quantitative reverse transcription polymerase chain reaction (qRT-PCR, performed by Quintiles/Expression Analysis, Durham, NC)89. Standard TaqManTM Assays (Applied Biosystems/ThermoFisher Scientific, Foster City, CA) were used to assess the expression of 93 genes selected based on their selectivity and sensitivity to important hepatic receptors known to be modulated by environmental chemicals; importance in human hepatocyte functionality; and hepatotoxicity. […]

| Compound | outcome |
| --- | --- |
| CN1CSC(=S)N(C)C1 | inactive |
| CCC(C)Nc1c([N+](=O)[O-])cc(C(C)(C)C)cc1[N+](=O)[O-] (stereo not given) | inactive |
| CCCN(CCOc1c(Cl)cc(Cl)cc1Cl)C(=O)n1ccnc1 | inactive |
| CCCN(CCC)c1c([N+](=O)[O-])cc(C(F)(F)F)cc1[N+](=O)[O-] | inactive |
| Cc1[nH]c(=O)n(C(C)(C)C)c(=O)c1Cl | inactive |
| N#Cc1c(Cl)c(Cl)c(Cl)c(C#N)c1Cl | inactive |
| ClC1C(Cl)C(Cl)C(Cl)C(Cl)C1Cl (stereo not given) | inactive |
| O=C1c2ccccc2C(=O)N1SC(Cl)(Cl)Cl | inactive |
| CCOC1Oc2ccc(OS(C)(=O)=O)cc2C1(C)C (stereo not given) | inactive |
| CC1(C)C(C=C(Cl)Cl)C1C(=O)OC(C#N)c1ccc(F)c(Oc2ccccc2)c1 (stereo not given) | inactive |
